A selection: hits, their analogues and other compounds. The true share with any hit is near 3%.
TbPYK inhibitor: blocks Trypanosoma brucei pyruvate kinase | Potency, µM (series often up to 76.8 µM), most hits filed as inhibitors | Q57TT1 | TbPYK enzyme, Kinase-Glo Plus ATP luminescence, 45 min | 0.12% of 410,000 active; note: nearly all actives have a fitted effect of over 50% in size
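Activity of T. brucei pyruvate kinase was followed by Kinase-Glo Plus luminescence after the enzyme reacted 45 min at room temperature with 130 uM ADP (final) and substrate. Test compounds were added before ADP at multiple concentrations.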
Sm TGR inh: S. mansoni TGR enzyme inhibition. Q962Y6. purified TGR, DTNB reduction, TNB absorbance 405 nm. Potency, µM (doses to about 114 µM), usual class: inhibitors. 3% of 360,000 active. AID 485364; note: nearly all actives have a fitted effect of over 60% in size
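TGR 20 nM + NADPH 100 uM (dispensed conc.), cpd preinc 15 min RT; start with NADPH (500 uM addition) then DTNB (15 mM addition). Kinetic TNB absorbance, 405 nm filter. Four-parameter Hill fit across titration.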
LmPK inhibitor: inhibitors of Leishmania mexicana pyruvate kinase | Q27686 | purified LmPK, Kinase-Glo ATP luminescence, 1 h | Potency, µM (doses to about 57.5 µM), hits mostly inhibitors | 0.37% of 290,000 active
Target sequence (Q27686 whole entry, looked up): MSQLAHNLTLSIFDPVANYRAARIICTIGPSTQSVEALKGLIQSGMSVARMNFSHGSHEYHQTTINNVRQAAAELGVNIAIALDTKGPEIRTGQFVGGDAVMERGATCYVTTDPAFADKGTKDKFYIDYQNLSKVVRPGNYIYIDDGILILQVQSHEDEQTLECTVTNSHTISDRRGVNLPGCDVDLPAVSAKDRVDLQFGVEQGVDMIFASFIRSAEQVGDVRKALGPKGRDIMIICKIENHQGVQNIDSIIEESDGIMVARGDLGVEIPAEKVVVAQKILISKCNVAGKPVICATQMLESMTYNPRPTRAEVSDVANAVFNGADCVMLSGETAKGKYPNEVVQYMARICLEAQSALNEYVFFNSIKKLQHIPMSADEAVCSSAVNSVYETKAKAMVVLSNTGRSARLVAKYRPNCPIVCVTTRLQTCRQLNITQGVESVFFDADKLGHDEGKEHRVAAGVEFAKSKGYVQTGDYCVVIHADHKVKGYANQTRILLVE
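0.1 nM LmPK, 0.5 mM PEP, 0.1 mM ADP; 50 mM imidazole pH 7.2, 7 mM MgCl2, 50 mM KCl; 1 h RT. Kinase-Glo luminescence readout, normalized to no-enzyme (full inhibition) and uninhibited wells.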
RE007 growth inh: less growth of the S. pombe RE007 Vpr strain; S. pombe RE007 Vpr strain, BacTiter-Glo ATP luminescence, 24 h; Potency, µM (doses to about 92.2 µM), hits mostly inhibitors; 0.21% of 360,000 active; AID 651644; active = well fitted falling curve with a large enough effect; inconclusive = small, poorly fitted or top-dose-only effect; inactive = no such curve, though single readings can be large or run the other way; note: nearly all actives have a fitted effect of over 50% in size
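Fission yeast RE007 carrying one integrated HIV-1 vpr copy, seeded at OD 0.01 in PMG+AL medium with 23 nL pinned compound. Grown 24 h at 30 degrees; viability read by BacTiter-Glo luminescence after 5 min.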
Hits are given with their value; – = inactive; ? = inconclusive; · = no result given; [ ] = dose if it differs, or a comment. Unless noted, calls come from the whole dose curve; as a rule, active = well fitted curve in the direction sought with a large enough effect; inconclusive = small, poorly fitted or top-dose-only effect, or another doubt; inactive = no such curve, though single readings can be large; an effect the other way counts as inactive or inconclusive.

SMILES | TbPYK inhibitor | Sm TGR inh | LmPK inhibitor | RE007 growth inh
CCC(C)NC(=O)CS(=O)Cc1nc(-c2cccc(OC)c2)oc1C (configuration not stated) | – | 28.2µM | – | –
O=C(O)Cc1sc(N/N=C\c2ccccc2)nc1-c1ccccc1 | – | 2.2µM | – | –
O=C(/C=C/c1c(Cl)cccc1Cl)N1CCOCC1 | – | – | – | –
COCCN1CCn2c(nc3cc(NC(C)=O)ccc32)C1 | – | 14µM | – | –
O=C(Nc1nc2c(s1)CN(Cc1ccccc1)CC2)C1CCCC1 | – | ? | – | –
Cc1ccc(-c2ccc(C(=O)Nc3ccccc3)o2)c2ccccc12 | – | 35.5µM | – | –
COc1ccc(N2CSC3=C(C#N)C(c4cc(OC)ccc4OC)CC(=O)N3C2)c(OC)c1 (configuration not stated) | 7.9µM | ? | – | –
COCCN1CCn2c(nc3cc(NC(=O)c4ccc(OC)cc4)ccc32)C1 | – | 16µM | – | –
O=C(CCC1CCN(Cc2ccccc2)CC1)c1ccc2c(c1)NCCCC2 | – | · | · | ·
CN1CCN(C(=O)C2CCCCC2)CC1 | – | · | · | ·
COC(CN(C)C(C(=O)NC1CCCCC1)c1ccccc1)OC (configuration not stated) | – | ? | – | –
COC(=O)[C@@]1(Cc2ccccc2)[C@H]2C(=O)N(C)C(=O)[C@H]2[C@H]2CN=C(SCC(=O)c3ccccc3)N21 | – | · | · | –
CC1=CC(=O)C=C(C)C1=NOc1ccccc1[N+](=O)[O-] | – | 28µM | – | –
CNc1c([N+](=O)[O-])ncn1C | – | – | – | –
CC[C@H](C)NC(=O)CCCCCn1c(=S)[nH]c2c([nH]c3ccc(OC)cc32)c1=O | – | – | – | –
CO/N=C(/COc1ccc(F)cc1)c1ccc(OC)cc1 | – | 25µM | – | –
O=C(CSc1nc2ccsc2c(=O)n1Cc1ccccc1F)NCc1ccccc1Cl | – | – | · | ·
O=c1oc2ccccc2c2c1C1O[C@](c3ccsc3)(Cc3ccccc31)O2 | · | 11µM | –[11.5 µM] | ·
COc1cc(NC(=O)Cn2cnc3sc(C)c(S(=O)(=O)N4CCC(C)CC4)c3c2=O)cc(OC)c1OC | – | – | · | ·
CCc1nn(CC(=O)Nc2ccc(C)cc2C)c(=O)c2cc3sccc3n12 | – | – | · | ·
O=C(c1cc2cc(Cl)ccc2[nH]1)N1CCN(c2ccccc2F)CC1 | – | – | – | –
Oc1ccc(N2Cc3ccccc3C2)cc1 | – | 22µM | – | –
CC(=O)[C@@H]1[C@@H]2C(=O)N(c3ccc(F)c(Cl)c3)C(=O)[C@@H]2C2c3ccccc3C=CN21 (some centres not stated) | · | 35.5µM | – | ·
CC1=NN(c2ccccc2)C(=O)C1/C=C1/C(=O)NC(=O)N(c2cccc(C)c2)C1=O (configuration not stated) | · | – | – | ·
COc1ccc([N+](=O)[O-])cc1N(CC(O)CN1CCOCC1)S(=O)(=O)c1ccccc1 (configuration not stated) | – | – | – | –
SMILES | TbPYK inhibitor | Sm TGR inh | LmPK inhibitor | RE007 growth inh
COc1ccc(-n2cnnc2SCC(=O)NC2CCCCC2)cc1 | – | · | · | –
O=[N+]([O-])c1ccc(Sc2ccccn2)nc1 | – | – | – | –
C=CCSc1nnc(NC(=O)c2cn(CC)c3nc(C)ccc3c2=O)s1 | – | 50µM | – | –
O=C(Oc1c(Cl)cc(Cl)c2cccnc12)c1cccc([N+](=O)[O-])c1 | – | ? | – | 8.91µM
O=C(CC(c1ccco1)S(=O)(=O)c1ccccc1)c1ccc(F)cc1 (configuration not stated) | – | 1.58µM | – | –
COCCn1c(C)cc(O)c(C(c2ccccc2)N2CCC(C)CC2)c1=O (configuration not stated) | – | 22µM | · | ·
O=C(NC1CCCCC1)OC1CC2CC1[C@H]1CCCCN1C2=O (some centres not stated) | – | · | · | –
CC1(C)CC(=O)C=C(OC(=O)c2ccc(Cl)cc2)C1 | – | 14µM | – | –
COc1ccccc1CNC(=O)CCS(=O)(=O)c1cccc2nonc12 | – | 44.7µM | – | –
COc1ccc(-n2nc3c(c2NC(=O)c2cc4ccccc4o2)CS(=O)(=O)C3)cc1 | – | 50µM | – | –
Cc1nc(NCc2ccco2)c(C#N)c2c1COC(C)(C)C2 | – | – | – | –

Compound activity: PubChem, National Center for Advancing Translational Sciences (NCATS)
